Experimental data: the supplement of paper PMC12067093, “Discovery and optimisation of a covalent ligand for TRIM25 and its application to targeted protein ubiquitination” (Chemical Science, 2025)
The full data set covers some 21,000 targets. This sample favours those with the largest changes.

Compound: CC1Cc2ccccc2N1C(=O)C1CCCN(C1)C(=O)CCl (mixture of isomers) [TRIM25 ligand 11 (diastereomer mixture)]
Assay: probe-labelled cysteine peptide fold change vs DMSO (competition) (log2 fold change); higher = less target engagement (more negative = stronger competition)
Settings: THP-1, incubation time: 4 h
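Note: competitive chemoproteomic profiling in live THP-1 cells with an iodoacetamide desthiobiotin (IA-DTB) probe, comparing probe-labelled peptide intensities in compound-treated cells against DMSO-treated controls.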

**Q.** For “MVP_Q14764_515_ALCLLLGPDFFTDVITIETADHAR (UniProt Q14764)”, which “probe-labelled cysteine peptide fold change” value (10 µM) is on record?
**A.** The value was 0.505.

**Q.** What about the “probe-labelled cysteine peptide fold change” value (50 µM) of the same target?
**A.** Its value is 0.893.

**Q.** “NBEAL2_Q6ZNJ1_2335_ALEGIISNFGQTPCQLLK (UniProt Q6ZNJ1)” was tested. Which “probe-labelled cysteine peptide fold change” value (10 µM) did it give?
**A.** The value was 0.0509.

**Q.** And the “probe-labelled cysteine peptide fold change” value (50 µM)?
**A.** The value was -0.034.

**Q.** Which “probe-labelled cysteine peptide fold change” value (10 µM) does the source give for “MAP10_Q9P2G4_605_TVDCSK (UniProt Q9P2G4)” here?
**A.** The value was -0.174.

**Q.** And the “probe-labelled cysteine peptide fold change” value (50 µM)?
**A.** Its value is -0.0642.

**Q.** How did the “probe-labelled cysteine peptide fold change” value (10 µM) turn out when “NCAPD3_P42695_361_ILLQHICAK (UniProt P42695)” was run?
**A.** Its value is -0.145.

**Q.** What about the “probe-labelled cysteine peptide fold change” value (50 µM) of the same target?
**A.** The value was 0.173.

**Q.** For “MED1_Q15648_302_WTPSFSSITSANSVDLPACFFLK (UniProt Q15648)”, which “probe-labelled cysteine peptide fold change” value (10 µM) is on record?
**A.** Its value is -0.00458.

**Q.** What about the “probe-labelled cysteine peptide fold change” value (50 µM) of the same target?
**A.** The value was 0.123.

**Q.** With “MIF_P14174_81_LLCGLLAER (UniProt P14174)” as the target, how does the “probe-labelled cysteine peptide fold change” value (10 µM) read?
**A.** The value was -0.156.

**Q.** And the “probe-labelled cysteine peptide fold change” value (50 µM)?
**A.** Its value is -0.117.
